Source: PubChem (National Center for Advancing Translational Sciences (NCATS))
Compounds with a hit are over-represented: about 0.5% of the library has one in this group of screens.
EPAC2 antagonist – antagonists of human EPAC2; EPAC2 GEF exchange of Rap1B-BODIPY-GDP, fluorescence; Potency, µM (titrated, usually from 114 µM), inactives show at the top dose activity, negative = inhibition, most hits filed as inhibitors; 360,000 tested, 0.18% active; further: potency means the concentration at half of the fitted maximal effect; on the % scale 0 is the no-effect control and ±100 the full control effect; nearly all actives have a fitted effect of over 45% in size
EPAC1 antagonist – antagonists of human EPAC1. Potency, µM (titrated, usually from 115 µM), for the others: top-dose activity change, negative = inhibition, actives largely listed as inhibitors. EPAC1 GEF assay, Rap1b-BODIPY-GDP exchange fluorescence. 360,000 tested, 0.14% active. O95398;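 further: potency means the concentration at half of the fitted maximal effect; plate controls were vehicle for no effect and positive control for full effect; nearly all actives have a fitted effect of over 50% in size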
Target sequence (O95398 whole entry, looked up): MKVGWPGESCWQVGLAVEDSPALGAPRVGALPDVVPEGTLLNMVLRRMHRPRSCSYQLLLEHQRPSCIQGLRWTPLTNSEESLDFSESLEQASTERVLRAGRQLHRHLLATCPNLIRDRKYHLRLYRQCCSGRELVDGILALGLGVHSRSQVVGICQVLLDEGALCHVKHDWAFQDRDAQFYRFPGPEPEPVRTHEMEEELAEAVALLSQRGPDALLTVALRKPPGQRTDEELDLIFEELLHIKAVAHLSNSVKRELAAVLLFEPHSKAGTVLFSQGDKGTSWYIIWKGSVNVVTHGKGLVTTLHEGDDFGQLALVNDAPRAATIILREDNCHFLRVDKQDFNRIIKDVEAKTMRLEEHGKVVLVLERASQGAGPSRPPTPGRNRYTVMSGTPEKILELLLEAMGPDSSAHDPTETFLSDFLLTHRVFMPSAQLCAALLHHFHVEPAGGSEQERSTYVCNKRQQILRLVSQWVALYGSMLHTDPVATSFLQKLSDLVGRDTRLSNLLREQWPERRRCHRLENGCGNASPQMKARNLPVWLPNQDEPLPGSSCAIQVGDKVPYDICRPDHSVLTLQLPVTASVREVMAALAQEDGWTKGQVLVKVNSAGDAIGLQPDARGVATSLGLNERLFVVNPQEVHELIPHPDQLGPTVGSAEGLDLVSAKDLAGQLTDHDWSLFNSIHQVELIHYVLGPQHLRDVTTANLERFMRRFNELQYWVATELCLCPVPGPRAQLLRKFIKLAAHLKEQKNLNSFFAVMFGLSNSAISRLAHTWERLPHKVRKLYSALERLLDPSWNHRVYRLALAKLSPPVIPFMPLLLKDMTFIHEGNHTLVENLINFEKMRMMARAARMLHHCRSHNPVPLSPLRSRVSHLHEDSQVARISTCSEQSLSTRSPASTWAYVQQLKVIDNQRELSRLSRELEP
EPAC2 agonist – EPAC2 (human) agonism; EPAC2 activation, biochemical qHTS; response scale: 100% = 6.5 mM cAMP response; AID 720711; Potency, µM (top dose mostly 154 µM), for inactives: at the top dose activation, most hits filed as activators; 360,000 tested, 0.079% active; Q8WZA2; further: potency means the concentration at half of the fitted maximal effect; nearly all actives have a fitted effect of over 50% in size
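Readout is BODIPY fluorescence (480 nm excitation, 540 nm emission), which falls as labeled GDP is exchanged off Rap1B. EPAC2 at 100 nM acted on 250 nM RAP1B-BODIPY-GDP with 50 uM GDP present.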
EPAC1 ag – activates human EPAC1 exchange factor | O95398 | EPAC1 agonist qHTS, biochemical assay; response scale: 100% = response to 6.5 mM cAMP | Potency, µM (highest dose often 154 µM), for inactives: at the top dose activation, most hits filed as activators | 360,000 tested, 0.073% active | AID 720707; further: potency means the concentration at half of the fitted maximal effect; nearly all actives have a fitted effect of over 60% in size
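Normalized to 6.5 mM cAMP, activity reflects EPAC1-catalysed release of BODIPY-GDP from Rap1B, followed kinetically over 30 min at 480 nm excitation, 540 nm emission. Reaction contained 100 nM EPAC1, 250 nM Rap1B-BODIPY-GDP, 50 uM GDP.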
TSHR antagonist – human thyrotropin receptor antagonism | P16473 | TSHR-expressing cells, TSH-stimulated cAMP HTRF, 2 h; active compounds read low | activity change, negative = inhibition, % at 11.5 µM | 330,000 tested, 0.2% active;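 active means activity change below a set negative limit, meaning inhibition stronger than a set level, cut at about -70% in these data; inconclusive means activity change between two set negative limits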; further: on the % scale 0 is the no-effect control and ±100 the full control effect
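Antagonism was scored as loss of TSH-driven cAMP in TSHR cells, stimulated with 4nM TSH (EC80) for 2 hours at 37 deg C and detected by homogeneous HTRF competition immunoassay.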
PTHR1 ag – agonists of human PTHR1 parathyroid hormone receptor; Q03431; HEK293 GP2 PTHR1 cells, GloSensor cAMP luminescence, 1 h; Potency, µM (doses to about 115 µM), without a hit: top-dose activation, hits mostly activators; 410,000 tested, 0.075% active; further: potency means the concentration at half of the fitted maximal effect; nearly all actives have a fitted effect of over 55% in size
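HEK-293-derived GP2 cells expressing PTHR1 and a GloSensor cAMP reporter, 3,000/well, plated overnight, given luciferin plus IBMX (each 0.5 mM as added) for 1 h at 37 °C, then compound for 1 h at 37 °C. Luminescence was read after 15 min at room temperature.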
* hit, by the source's call; i = inactive; ? = inconclusive; nt = no result given; [ ] = remark or other dose. Unless noted, the call rests on the fitted dose curve; in most records, active means well fitted curve in the direction sought with a large enough effect; inconclusive means small, poorly fitted or top-dose-only effect, or another doubt; inactive means no such curve, though single readings can be large; an effect the other way counts as inactive or inconclusive.

SMILES | EPAC2 antagonist | EPAC1 antagonist | EPAC2 agonist | EPAC1 ag | TSHR antagonist | PTHR1 ag
CCc1nc2c(OCc3cccc(Cl)c3)cccn2c1N(C)C(C)=O | 3% | 29% | 20µM* | 7% | nt | -24%
CC(=O)O[C@H]1C(=O)[C@@]2(C)C([C@H](OC(=O)c3ccccc3)[C@]3(O)C[C@H](OC(=O)[C@H](O)[C@@H](NC(=O)c4ccccc4)c4ccccc4)C(C)=C1C3(C)C)[C@]1(OC(C)=O)CO[C@@H]1C[C@@H]2O (stereo partly drawn) | nt | nt | nt | nt | -9 | nt
Cc1cccc(CC2CC(=O)N(CCc3ccc4c(c3)OCO4)C2=O)c1 (stereo not drawn) | 12% | -18% | 20% | 2% | -6 | i
Cc1c(Cl)cccc1NC(=O)CN1C(=O)COc2ccc(S(=O)(=O)N3CCCCCC3)cc21 | nt | nt | nt | nt | nt | -8%
COc1ccc(-c2cn3c(n2)sc2cc(C(=O)NCc4cccc(F)c4)ccc23)cc1 | nt | nt | nt | nt | nt | 11%
CC(C)NC(=O)C1(C)CN(S(C)(=O)=O)CC(=O)N1CCc1ccc(O)cc1 (stereo not drawn) | -1% | 5% | 9% | 2% | nt | -1%
CCn1c(=O)c(C(=O)Nc2ccccc2S(N)(=O)=O)c(O)c2ccccc21 | -4% | 56µM* | 20% | 11% | -6 | i
Cc1nn(-c2ccccc2)c(Cl)c1/C=C1\SC(=S)N(CCCCCC(=O)O)C1=O | 40µM* | -9% | 6% | 12% | -19 | -21%
O=C1NC(=O)C(=Cc2ccccc2[N+](=O)[O-])S1 | 79µM* | 50µM* | 11% | 5% | nt | -24%
CCc1nnc(N/N=C/c2ccc(N3CCC(C)CC3)c([N+](=O)[O-])c2)n1N | 4% | -10% | -4% | -2% | 2 | -23%
CCOc1cc(/C=N/NC(=O)c2ccc(-c3csc(Nc4ccc(C)cc4)n3)cc2)ccc1OCC(=O)O | -22% | 40µM* | 19% | ? | -1 | i
CCc1nn(CC(=O)NCc2ccco2)c(=O)c2cc3cc(F)ccc3n12 | nt | nt | nt | nt | nt | -17%
Cc1cccc(NC(=S)NCc2cccn2C)c1 | 6% | -4% | 6% | 4% | -1 | -22%
O=C1NC(=O)/C(=C/c2ccc3c(c2)OC(F)(F)O3)S1 | nt | nt | nt | nt | -44 | nt
COc1cccc(N2CCN(c3ncnc4c3[nH]c3ccc(F)cc34)CC2C)c1 (stereo not drawn) | 7% | -15% | -23%[15.6 µM] | 6% | -105* | -21%[57.5 µM]
CC1CC(C)CN(C(=O)c2cccc(S(=O)(=O)Nc3cc(C(F)(F)F)ccc3Cl)c2)C1 (stereo not drawn) | 50µM* | 50µM* | -14% | -13% | -12 | -33%
CN1/C(=C\C=O)C(C)(C)c2ccccc21 | 3% | 6% | 15% | 11% | 1 | -1%
CCOC(=O)/C(C#N)=C\c1ccc(N2CCN(C/C=C/c3ccccc3)CC2)cc1 | 70% | 44% | 50µM* | 89µM* | -2 | -29%
Cc1cc(N=NC(=O)c2ccccc2O)c2ccccc2c1O | -23% | -14% | -2% | -1% | -72* | -34%
O=C1C(Cl)=C(Nc2ccccc2)C(=O)c2ccccc21 | 4% | -5% | -1% | 6% | -3 | -30%
Cc1nnc(Sc2cc(NCCCO)c([N+](=O)[O-])c3nonc23)s1 | 18% | 40µM* | 14% | 3% | -86* | -78%
CC(=O)NC(c1ccc(Cl)cc1Cl)c1ccc2cccnc2c1O (stereo not drawn) | 20µM* | ? | 4% | -10% | 20 | -20%
CC(=O)c1cccc(NC(=O)CCCSc2ccccc2)c1 | -20% | ? | 4% | -2% | -81* | i
Cc1ccc(CCNC(=O)Cn2ccc3cc(S(=O)(=O)N4CCCC4)ccc32)cc1 | 2% | -2% | 9% | -1% | -20 | i
C/C(=N\NC(=O)c1cc(O)ccc1O)c1cccc(NC(=O)c2ccc(Cl)cc2)c1 | -3% | 50µM* | 19% | 7% | -21 | -1%
SMILES | EPAC2 antagonist | EPAC1 antagonist | EPAC2 agonist | EPAC1 ag | TSHR antagonist | PTHR1 ag
COc1cc2c(cc1OC)C(c1ccccc1)N(C(=O)c1ccco1)CC2 (stereo not drawn) | 10µM* | -30% | 15% | -4% | -4 | -57%
O=C1S/C(=C\c2ccc(O)c([N+](=O)[O-])c2)C(=O)N1c1ccccc1Cl | ? | 56µM* | 5% | -22% | ? | -92%
COCCN1C(=O)/C(=C/c2ccc(N3CCCC3)cc2)SC1=S | 2% | -20% | 20µM* | ? | -13 | -5%
CC(C)(C)NC(=O)C(c1ccc(O)cc1)N(Cc1ccccc1)C(=O)CCC(=O)Nc1nccs1 (stereo not drawn) | 5% | -24% | 0% | -5% | -98* | i
Cc1cc(C)n(C(=O)/C(C#N)=N/Nc2cc(Cl)cc(Cl)c2)n1 | ? | -12% | -1% | -11% | -82* | -39%
O=C(c1ccc(O)cc1)c1ccc(O)cc1O | 3% | -22% | 4% | 1% | -2 | i
COc1ccccc1/C=C1\SC(=S)N(NS(=O)(=O)c2ccccc2)C1=O | ? | 56µM* | -5% | 5% | -3 | i
Fc1cccc(CNc2ncnc3ccc(-c4cccnc4)cc23)c1 | nt | nt | nt | nt | -9 | nt
COc1ccc(N=Cc2c(O)n(-c3cccc(C)n3)c(=O)c3ccccc23)c(OC)c1 | 119% | 10% | 100µM* | 9% | -1 | i
CCc1ccccc1N(C)C(=O)Nc1cn(CC(C)C)c(=O)c2ccccc12 | nt | nt | nt | nt | nt | -28%
Oc1ccc(CNc2ccc(C(F)(F)F)cc2Cl)c2cccnc12 | nt | nt | nt | nt | 7 | nt
CCOc1ccc(CN(C)C(=O)CN2C(=O)NC(c3ccccc3)(c3ccccc3)C2=O)cc1 | -1% | 2% | 19% | 2% | -15 | i
COc1cc(OC)c(NS(=O)(=O)c2c(C(=O)N3CCC(C)CC3)c(C)n(C)c2C)cc1Cl | nt | nt | nt | nt | nt | -2%
N#CC1C(=O)NC(c2ccccc2)=CC1c1ccccc1 (stereo not drawn) | -5% | -2% | 7% | 5% | nt | i
COC(=O)c1nc2n(n1)C(c1cccc(Cl)c1)C1=C(CCCC1=O)N2 (stereo not drawn) | -5% | -26% | 16% | 5% | -85* | i
